Experimental data reported in PubChem BioAssay (NCATS).
Results filed as inconclusive are left out. Activity calls are given as the source filed them. Calls come from the whole dose curve.

Each compound was assayed against Vitamin D3 receptor (Homo sapiens) (UniProt P11473) (assay: qHTS assay for small molecule agonists of vitamin D receptor signaling (AID 588543)). Conditions: HEK293T VDR-UAS-bla, beta-lactamase ratio, 16 h; series mostly up to 76.8 µM; activation: at the top concentration.
Source text: NIH Chemical Genomics Center [NCGC]
U.S. Environmental Protection Agency [EPA]
National Institutes of Environmental Health Sciences [NIEHS]
National Toxicology Program [NTP]
The Vitamin D receptor (VDR) is a member of nuclear hormone receptor superfamily and it plays a critical role in calcium homeostasis and bone metabolism. It plays a role in inducing cell differentiation, inhibiting cell growth and in thrombogenicity. So, VDR that mediates these effects represents a pharmacological target in prevention and treatment of hyperproliferative malignancies, such as cancer and psoriasis, cardiovascular, immunological, inflammatory and renal diseases etc.
NCGC Assay Protocol Summary
Using a beta-lactamase reporter-gene under control of Vitamin D receptor (VDR) response element, a cell-based assay [GeneBLAzer (VDR -UAS-bla assay developed by Invitrogen] was used to measure VDR ligands signaling. GeneBLAzer VDR -UAS-bla HEK293T cells were used with assay medium containing 2% charcoal-stripped FBS. The assay was performed in clear bottom black Greiner 1536-well plates. 1-alpha,25-Dihydroxy vitaminD3 was used as a positive control in the screen. Library compounds were measured for their ability to stimulate the reporter gene activity. Compounds were screened in a titration series in 1536-well format. The fluorescence intensity (405 nm excitation, 460/530 nm emission) was measured using an EnVision plate reader. Data was normalized relative to 1-alpha,25-Dihydroxy vitaminD3 control (50 nM, 100%) and DMSO only wells (basal, 0%). Concentration-response titration points for each compound were fitted to the Hill equation yielding concentrations of half-maximal stimulation (EC50) and maximal response (efficacy) values.
qHTS protocol for VDR beta-lactamase assay in agonist mode
[Step] [Parameter] [Value] [Description]
1. Reagent; 6 uL; 2000 cells/well
2. Incubation; 37 C for 5 hrs
4. Controls (1-alpha,25-Dihydroxy vitaminD3); 23 nL,
- Final concentrations of 50 nM and 15 nM in two columns
5. Incubation; 37 C for 16 hrs
6. Detection reagent; 1 uL of CCF4-dye
7. Incubation; RT for 2 hrs
8. Detection; Fluorescence; Envision plate reader

Sequence of Vitamin D3 receptor (Homo sapiens) (P11473 whole entry, looked up): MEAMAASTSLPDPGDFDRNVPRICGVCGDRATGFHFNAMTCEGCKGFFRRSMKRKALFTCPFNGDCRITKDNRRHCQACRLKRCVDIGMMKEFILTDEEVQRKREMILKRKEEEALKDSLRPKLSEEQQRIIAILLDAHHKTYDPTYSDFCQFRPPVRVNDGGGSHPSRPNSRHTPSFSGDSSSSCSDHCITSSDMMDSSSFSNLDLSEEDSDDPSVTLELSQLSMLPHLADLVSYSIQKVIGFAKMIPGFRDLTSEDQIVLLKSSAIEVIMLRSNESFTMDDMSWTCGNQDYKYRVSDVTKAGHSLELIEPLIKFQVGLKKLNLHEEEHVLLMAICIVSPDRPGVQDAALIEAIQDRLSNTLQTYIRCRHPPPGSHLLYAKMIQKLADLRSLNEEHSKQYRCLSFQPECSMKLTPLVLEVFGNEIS

SMILES	activation
CS/C(=N\O)C(=O)N(C)C	3.53% (inactive)
CCCCCCCCCCCCc1ccccc1	2.63% (inactive)
CCCCCCC(O)CCCCCCCCCCC(=O)O (stereo not given)	-9.97% (inactive)
C=C(C)C(=O)OCCOCCOCCOC(=O)C(=C)C	0.0269% (inactive)
CCC(C)(C)C1CCC(O)CC1 (stereo not given)	0.749% (inactive)
Brc1ccc(Oc2ccc(Br)cc2)cc1	-0.221% (inactive)
COC(=O)c1c(Cl)nn(C)c1S(=O)(=O)NC(=O)Nc1nc(OC)cc(OC)n1	1.85% (inactive)
O=[N+]([O-])c1ccc(O)cc1C(F)(F)F	-7.57% (inactive)
CCCCCCCCCCCCCCN	4.8% (inactive)
Nc1cc(Cl)nc(C(=O)O)c1Cl	-0.181% (inactive)
CCCC/C=C\CCCCCCCCO	-0.949% (inactive)
CO[Si](OC)(OC)c1ccccc1	1.08% (inactive)
CS(=O)(=O)c1ccc(Cl)cc1	-1.27% (inactive)
CCNc1nc(NC(C)CC)nc(OC)n1 (stereo not given)	2.14% (inactive)
O=C(OCC1CCC2OC2C1)C1CCC2OC2C1 (stereo not given)	-5.36% (inactive)
CC(C)Cc1c(C(=O)O)c(C(F)F)nc(C(F)(F)F)c1C1=NCCS1	1.22% (inactive)
C=Cc1ccc(P(c2ccccc2)c2ccccc2)cc1	3.16% (inactive)
CC1(C)C(=O)NC(=O)N1CO	3.31% (inactive)
C#CCOC(=O)[C@@H](C)Oc1ccc(Oc2ncc(Cl)cc2F)cc1	2.62% (inactive)
C[C@]12CCC(=O)C=C1CC[C@@H]1[C@@H]2[C@@H](O)C[C@]2(C=O)[C@@H](C(=O)CO)CC[C@@H]12	-1.44% (inactive)

SMILES	activation
Cc1ccc(S(=O)(=O)N=C=O)cc1	-2.44% (inactive)
CS(C)=O	10.3% [at 54 mM] (inactive)
O=c1oc(=O)c2cc3c(=O)oc(=O)c3cc12	-2.03% (inactive)
CN(C)CCOCCN(C)C	-0.158% (inactive)
CSC(=O)c1cccc2nnsc12	6% (inactive)
CO[Si](CCCOCC1CO1)(OC)OC (stereo not given)	1.29% (inactive)
CCCCCCCC[Si](OCC)(OCC)OCC	-3.39% (inactive)
CCCCCCCCCCCCCO	-0.876% (inactive)
CCCCC(CC)COC(=O)CS (stereo not given)	2.46% (inactive)
COC(=O)c1ccc(I)cc1S(=O)(=O)NC(=O)Nc1nc(C)nc(OC)n1	0.0562% (inactive)
COC(=O)c1cccc(C)c1S(=O)(=O)NC(=O)Nc1nc(OCC(F)(F)F)nc(N(C)C)n1	-1.13% (inactive)
Cc1cc(C)c(N)c(Cl)c1	-2.19% (inactive)
CCCCCCCC(=O)Oc1c(Br)cc(C#N)cc1Br	1.55% (inactive)
CCCC/C=C\CCCCCCCCCC=O	3.76% (inactive)
CC(C)(C)C1CCC(O)CC1 (stereo not given)	2.53% (inactive)
C[Si](C)(C)N[Si](C)(C)C	1.67% (inactive)
OCCOCCOCCOCCO	-0.134% (inactive)
CC(COc1ccc(C(C)(C)C)cc1)OS(=O)OCCCl (stereo not given)	-9.73% (inactive)
NN(c1ccccc1)c1ccccc1	-1.43% (inactive)
CC(C)c1ccc(C(C)C)cc1	5.93% (inactive)
